Results taken from PubChem BioAssay (Tox21).
Where “and” joins values, the source holds several entries; their conditions need not be identical. Equal values may be shown once. Records with an inconclusive call do not appear. A call without a number means that no potency is given here. More than one record can exist for a structure, and the calls need not agree. Calls of active or inactive are those of the source. Calls come from the whole dose curve; as a rule, active = well fitted curve in the direction sought with a large enough effect in the repeat runs; inconclusive = weak or mixed curves; inactive = no such curve, though single readings can be large; an effect the other way counts as inactive or inconclusive.

Assay: qHTS assay to identify small molecule agonists of the sonic hedgehog signaling (Shh) pathway - cell viability counter screen (AID 1259366); note: nearly all actives have a fitted effect of over 50% in size
Details: NIH/3T3 Gli1-Luc viability, CellTiter-Fluor, 24 h; series mostly up to 92.4 µM; viability change, negative = cytotoxic: at the top concentration
Outline: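 In quantitative high-throughput format, 3T3 Gli1-Luc cells were exposed to compounds for 24hr and multiplexed for viability using CellTiter-Fluor, incubated 1hr at 37C before the fluorescence read.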
Potency is the fitted concentration of half-maximal effect.

Compound	Potency	viability change, negative = cytotoxic
CC(=O)OCc1ccc2c(c1)OCO2	inactive	–
CCCOC(=O)NCCCN(C)C	inactive	–
CN1Cc2c(N)cccc2C(c2ccccc2)C1 (stereo unspecified)	inactive	–
O=c1n(CCCN2CCN(c3cccc(Cl)c3)CC2)nc2ccccn12	inactive	–
Cc1ccccc1Cl	inactive	–
NC(N)=S	inactive	–
CC(C)(CO)CO	inactive	–
COC(=O)OC	inactive	–
CC1(C)C(=O)N(Cl)C(=O)N1Cl	inactive	–
CC(C)(C)NC[C@H](O)COc1nsnc1N1CCOCC1	inactive	–
Cc1cccc(C)c1[N+](=O)[O-]	inactive	–
CC(CN1c2ccccc2Sc2ccccc21)N(C)C (stereo unspecified)	61.8 µM (active) and 30.6 µM (active) and inactive	–
O=C1OC(=O)c2c(Cl)c(Cl)c(Cl)c(Cl)c21	inactive	–
OCc1ccc(Cl)cc1Cl	inactive	–
O=C1O[C@H]([C@H](O)CO)C(O)=C1O	inactive	–
OCCOCCOCCOCCOCCO	–	1.42% (inactive)
CCN(CC)CCNC(=O)c1ccc(N)cc1	–	1.02% (inactive)
COCN(COC)c1nc(N(COC)COC)nc(N(COC)COC)n1	inactive	–
CC(=O)OCCC(C)C	inactive	–

Assay: qHTS assay to identify small molecule antagonists of the sonic hedgehog signaling (Shh) pathway - cell viability counter screen (AID 1259367); note: nearly all actives have a fitted effect of over 55% in size
Details: NIH/3T3 Gli1-Luc viability, CellTiter-Fluor, 24 h; series mostly up to 92.4 µM; viability change, negative = cytotoxic: at the top concentration
Outline: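 CellTiter-Fluor signal in conditioned medium-stimulated 3T3 Gli1-Luc cells, 23 hr compound exposure, 37C.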

Compound	Potency	viability change, negative = cytotoxic
Cc1cc(CC(=O)O)n(C)c1C(=O)c1ccc(Cl)cc1	inactive	–
Cc1ccccc1C=O	inactive	–
C[n+]1ccn(CCO)c1	inactive	–
CCCN(CCC)C(=O)SCC	inactive	–
C1CCCNCC1	inactive	–
NCCNCCNCCN	inactive	–
COC(=O)/C=C\C(=O)OC	inactive	–
C=CC(=O)NCOCCCC	inactive	–
CS(=O)(=O)c1ccc(Cl)cc1	inactive	–
OCC(O)CS (stereo unspecified)	inactive	–
NC1CCCCC1N (stereo unspecified)	inactive	–
CC(C)=CCC/C(C)=C/C=O	inactive	–
O=C(NCC1CCCCN1)c1cc(OCC(F)(F)F)ccc1OCC(F)(F)F (stereo unspecified)	inactive	–
CCCCCNCCCCC	inactive	–
Cc1ccc(C)c(S(=O)(=O)O)c1	inactive	–
C=C(CC(=O)O)C(=O)O	inactive	–
CCn1cc(C(=O)O)c(=O)c2cc3c(cc21)OCO3	inactive	–
C=C1C[C@]23C[C@@]1(O)CC[C@H]2[C@@]12C=C[C@H](O)[C@@](C)(C(=O)O1)[C@H]2[C@@H]3C(=O)O	inactive	–
CC(=O)OCc1ccc2c(c1)OCO2	inactive	–

Compound	Potency	viability change, negative = cytotoxic
CCCOC(=O)NCCCN(C)C	inactive	–
CN1Cc2c(N)cccc2C(c2ccccc2)C1 (stereo unspecified)	inactive	–
O=c1n(CCCN2CCN(c3cccc(Cl)c3)CC2)nc2ccccn12	inactive	–
Cc1ccccc1Cl	inactive	–
NC(N)=S	inactive	–
CC(C)(CO)CO	inactive	–
COC(=O)OC	inactive	–
CC1(C)C(=O)N(Cl)C(=O)N1Cl	inactive	–
CC(C)(C)NC[C@H](O)COc1nsnc1N1CCOCC1	inactive	–
Cc1cccc(C)c1[N+](=O)[O-]	inactive and 48.6 µM (active)	–
CC(CN1c2ccccc2Sc2ccccc21)N(C)C (stereo unspecified)	27.6 µM (active) and inactive	–
O=C1OC(=O)c2c(Cl)c(Cl)c(Cl)c(Cl)c21	inactive	–
OCc1ccc(Cl)cc1Cl	inactive	–
O=C1O[C@H]([C@H](O)CO)C(O)=C1O	inactive	–
OCCOCCOCCOCCOCCO	–	-3.36% (inactive)
CCN(CC)CCNC(=O)c1ccc(N)cc1	inactive	–
COCN(COC)c1nc(N(COC)COC)nc(N(COC)COC)n1	inactive	–
CC(=O)OCCC(C)C	inactive	–
